Results reported in PubChem BioAssay (NCI).
Compounds without any hit were thinned out: in the full panel of roughly 83,000, 20% have a hit.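 Plates (96-well) were seeded with cells, treated with compound at one concentration, and incubated for 48 hours before percent growth was determined.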 Unmarked numbers belong to inactive results. Active and inactive are the calls of the source. The calls were made as follows: active = growth percent below 10; inactive = the rest.

The molecules below were run on HT29 colon (assay: NCI-60 one-dose screen, 48 h (100 = growth as untreated, 0 = no growth, -100 = all killed)). Conditions: 10 µM unless noted.
`CCCN(CCSSCCNc1nc(N(C)O)nc(N(C)O)n1)c1nc(N(C)O)nc(N(C)O)n1` showed a growth of 78.4%. Work on `COC(=O)c1sccc1-c1cc(O)c(C(=O)Nc2ccccc2)s1` yielded a growth of 90%. In the case of `N#Cc1c(-c2ccc(Cl)cc2)nc(NN=Cc2ccc[nH]2)nc1N1CCOCC1`, the growth is reported as 66.2%. For `Clc1ccc(-c2nc(C(Cl)Cl)nc3cc(-c4ccccc4)nn23)cc1`, the growth was 5.93% (active). `C/C(=N\Nc1ccccc1)c1ccc(NC2=CC(=O)c3ccccc3C2=O)cc1` showed a growth of 75.3%. Work on `COc1ccc(/C=C(/C(=O)N2CCNCC2)c2cc(OC)c(OC)c(OC)c2)cc1O` yielded a growth of 88.1%. With `CCN(CC)CCCC(Cc1ccccc1)Nc1c2ccc(Cl)cc2nc2ccc(OC)cc12` (stereo not given) the growth was 16.3%. For `Fc1ccc2[nH]cc(-c3nc(-c4c[nH]c5c(Cl)nccc45)cs3)c2c1`, the growth was 17.5%. `Fc1ccc(/C=C/[C@@H]2C[C@@H](F)CCO2)cc1` showed a growth of 99.9%. `Cc1ccccc1N1CCN(C(=S)c2ccccc2)CC1` showed a growth of 96.2%. In the case of `N#Cc1ccc(/C=C/c2cn(-c3ccccc3)nc2-c2cccc([N+](=O)[O-])c2)cc1`, the growth is reported as 53.2%. `Cc1[nH]c(C(=O)Nc2ccccc2OC2CCN(CCN3CCOCC3)CC2)c(Cl)c1Cl` was tested, and the growth was 73.7%. In the case of `COc1ccc(C(O)c2cc3c(N)c(C(=O)Nc4cccc5ccccc45)sc3nc2C)cc1` (stereo not given), the growth is reported as 6.41% (active). With `Cc1ccc(C(=O)c2ccc(CC(=O)N/N=C/c3cccc(O)c3O)n2C)cc1` the growth was 86.7%. Molecule `CCC(C)(C)c1ccc(Nc2ccc(Nc3ccc(C(C)(C)CC)cc3)cc2)cc1` has a growth of 67%. `O=C(Nc1ccc(Nc2ccncc2)cc1)c1ccc(Nc2ccnc3ccc([N+](=O)[O-])cc23)cc1` gave a growth of 102%. `CCCCNC(=O)c1ccc2c(c1)nc(-c1ccccc1)n2C1CCCCC1` was tested, and the growth was 50.3%. `Cc1ccc(NC(=O)c2cc3ccccc3cc2O)c(C)c1` was tested, and the growth was 104%. Molecule `CCOC(=O)C(CCN(C)C)c1ccccc1` (stereo not given) has a growth of 92.1%. `CC(O)Cc1c[nH]c(=O)[nH]c1=O` (stereo not given) was tested, and the growth was 114%. `COCCn1cc(-c2nc(-c3c[nH]c4ncccc34)cs2)c2ccccc21` gave a growth of 50.2%. In the case of `CC1SC(c2ccccc2O)N(NC(=O)CCC(=O)c2nc3ncccc3[nH]2)C1=O` (stereo not given), the growth is reported as 105%. `COC12C=C/C(=C(/C(=O)OCCSc3ccnn3C)C(=O)CCCCCCCCC3(OC)C=C/C(=C(/C(=O)OCCSc4ccnn4C)C(=O)CCCCCCCC1)O3)O2` was tested, and the growth was 11.9%. For `COC1C(O)CC(OC2CC(OC3CC(O[C@@H]4C(=O)c5c(cc6cc(OC7CC(OC8CC(O)C(O)C(C)O8)C(O)C(C)O7)c(C)c(O)c6c5O)CC4[C@H](OC)[C@@H](O)C(C)=O)OC(C)C3O)OC(C)C2O)OC1C` (stereo not given in full), the growth was -16.9% (active). In the case of `CNC(=O)c1cc(Oc2ccc3c(c2)sc2nc(-c4ccc(NC(=O)[C@@H](NC(=O)OC)C(C)C)cc4)cn23)ccn1`, the growth is reported as 72.1%.

The molecules below were run on SNB-75 CNS in the same assay as above. Conditions: 10 µM unless noted.
For `COc1ccc(C=Nc2c(C(=O)Nc3cccc(Cl)c3C)sc3nc(C)c(C(=O)/C=C/c4ccc(OC)cc4)cc23)cc1`, the growth was -11.3% (active). Work on `CCOC(=O)CNC1=C(Cl)C(=O)N(Cc2ccc(Cl)cc2)C1=O` yielded a growth of 97.9%. For `COc1ccc(/C=C(\C(=O)NCc2cccnc2)S(=O)(=O)c2ccccc2)cc1OC`, the growth was 54.2%. Work on `COc1cc2c(c(OC)c1OC)CCC(c1cccc(C(=O)Nc3ccc(Br)cc3)c1)O2` (stereo not given) yielded a growth of 61.8%. Molecule `Nc1cc(-c2ccc(Cl)cc2)nn1-c1nnc(/C=C/c2ccco2)c(=O)[nH]1` has a growth of 67.3%. For `N#C/C(=C\c1ccc(-c2cccc(Cl)c2)o1)C(=O)Nc1ncc(Cc2ccc(Cl)cc2)s1`, the growth was -3.05% (active). `CCOC(=O)c1c(C)nc2c(c1N)C(=O)C(=O)N2Cc1ccc(OC)cc1` showed a growth of 30%. `c1csc(-c2cn3nc(-c4c[nH]c5ccccc45)sc3n2)c1` was tested, and the growth was -4.32% (active). In the case of `FC(F)(F)c1[nH]ncc1-c1nc2ccc3[nH]ncc3c2c2c1CCCC2`, the growth is reported as 8.42% (active). With `COc1cc(-c2nccc3[nH]c(-c4cccc5[nH]ccc45)nc23)cc(OC)c1OC` the growth was 73.6%. `COc1ccc2[nH]cc(-c3nonc3-c3c[nH]c4ccc(Br)cc34)c2c1` gave a growth of 58.6%. For `CC(=O)c1c(Nc2cccc(F)c2)[nH]c2c(Cl)cc(Cl)c(Cl)c2c1=O`, the growth was -9.54% (active). Work on `CCOC(=O)NC(=S)n1oc(=O)c2ccccc21` yielded a growth of 94.7%. `O=S(Nc1ccccc1)c1ccc(Cl)cc1` (stereo not given) was tested, and the growth was 83.2%. Work on `Nc1c(Br)cc2c(c1Br)Cc1cc([N+](=O)[O-])ccc1-2` yielded a growth of 75.3%. In the case of `CCCN(CCSSCCNc1nc(N(C)O)nc(N(C)O)n1)c1nc(N(C)O)nc(N(C)O)n1`, the growth is reported as 73.8%. In the case of `COC(=O)c1sccc1-c1cc(O)c(C(=O)Nc2ccccc2)s1`, the growth is reported as 72%. `N#Cc1c(-c2ccc(Cl)cc2)nc(NN=Cc2ccc[nH]2)nc1N1CCOCC1` was tested, and the growth was -13.5% (active). `Clc1ccc(-c2nc(C(Cl)Cl)nc3cc(-c4ccccc4)nn23)cc1` was tested, and the growth was -13.1% (active). `C/C(=N\Nc1ccccc1)c1ccc(NC2=CC(=O)c3ccccc3C2=O)cc1` showed a growth of 51.1%. For `COc1ccc(/C=C(/C(=O)N2CCNCC2)c2cc(OC)c(OC)c(OC)c2)cc1O`, the growth was 28.1%. `CCN(CC)CCCC(Cc1ccccc1)Nc1c2ccc(Cl)cc2nc2ccc(OC)cc12` (stereo not given) was tested, and the growth was 10.6%. `Fc1ccc2[nH]cc(-c3nc(-c4c[nH]c5c(Cl)nccc45)cs3)c2c1` gave a growth of 49.9%. `Fc1ccc(/C=C/[C@@H]2C[C@@H](F)CCO2)cc1` gave a growth of 99.3%. Work on `Cc1ccccc1N1CCN(C(=S)c2ccccc2)CC1` yielded a growth of 84.7%. Molecule `N#Cc1ccc(/C=C/c2cn(-c3ccccc3)nc2-c2cccc([N+](=O)[O-])c2)cc1` has a growth of 27.3%. In the case of `Cc1[nH]c(C(=O)Nc2ccccc2OC2CCN(CCN3CCOCC3)CC2)c(Cl)c1Cl`, the growth is reported as 76.1%. `COc1ccc(C(O)c2cc3c(N)c(C(=O)Nc4cccc5ccccc45)sc3nc2C)cc1` (stereo not given) showed a growth of 32.5%. `Cc1ccc(C(=O)c2ccc(CC(=O)N/N=C/c3cccc(O)c3O)n2C)cc1` gave a growth of 25.4%. In the case of `CCC(C)(C)c1ccc(Nc2ccc(Nc3ccc(C(C)(C)CC)cc3)cc2)cc1`, the growth is reported as 93%. With `O=C(Nc1ccc(Nc2ccncc2)cc1)c1ccc(Nc2ccnc3ccc([N+](=O)[O-])cc23)cc1` the growth was 97.8%. `CCCCNC(=O)c1ccc2c(c1)nc(-c1ccccc1)n2C1CCCCC1` gave a growth of 114%. With `Cc1ccc(NC(=O)c2cc3ccccc3cc2O)c(C)c1` the growth was 96.8%. In the case of `CCOC(=O)C(CCN(C)C)c1ccccc1` (stereo not given), the growth is reported as 81.1%. `CC(O)Cc1c[nH]c(=O)[nH]c1=O` (stereo not given) showed a growth of 120%. Work on `COCCn1cc(-c2nc(-c3c[nH]c4ncccc34)cs2)c2ccccc21` yielded a growth of 47.2%. `CC1SC(c2ccccc2O)N(NC(=O)CCC(=O)c2nc3ncccc3[nH]2)C1=O` (stereo not given) gave a growth of 83.8%. `COC12C=C/C(=C(/C(=O)OCCSc3ccnn3C)C(=O)CCCCCCCCC3(OC)C=C/C(=C(/C(=O)OCCSc4ccnn4C)C(=O)CCCCCCCC1)O3)O2` was tested, and the growth was 56.8%. With `COC1C(O)CC(OC2CC(OC3CC(O[C@@H]4C(=O)c5c(cc6cc(OC7CC(OC8CC(O)C(O)C(C)O8)C(O)C(C)O7)c(C)c(O)c6c5O)CC4[C@H](OC)[C@@H](O)C(C)=O)OC(C)C3O)OC(C)C2O)OC1C` (stereo not given in full) the growth was -17.6% (active). Work on `CNC(=O)c1cc(Oc2ccc3c(c2)sc2nc(-c4ccc(NC(=O)[C@@H](NC(=O)OC)C(C)C)cc4)cn23)ccn1` yielded a growth of 99.5%.
